Compounds with a hit are over-represented: about 3.5% of the library has one in this group of screens.
GPR151 activ = activators of human GPR151. activation, % at 11.2 µM. PathHunter beta-arrestin GPR151 cells, luminescence. AID 1508602. hit rate 1% among 650,000; in the data active = activation above about 4.9%;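 note: 0% = median of compound wells and 100% = cells with positive control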
MITF inh = human MITF inhibition, primary screen. hit rate 0.91% among 650,000. inhibition, % at 2.6 µM. AlphaScreen MITF homodimerization, bead proximity signal. O75030; in the data active = inhibition above about 50%;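 note: 0% = vehicle wells with protein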
Target sequence (O75030 whole entry, looked up): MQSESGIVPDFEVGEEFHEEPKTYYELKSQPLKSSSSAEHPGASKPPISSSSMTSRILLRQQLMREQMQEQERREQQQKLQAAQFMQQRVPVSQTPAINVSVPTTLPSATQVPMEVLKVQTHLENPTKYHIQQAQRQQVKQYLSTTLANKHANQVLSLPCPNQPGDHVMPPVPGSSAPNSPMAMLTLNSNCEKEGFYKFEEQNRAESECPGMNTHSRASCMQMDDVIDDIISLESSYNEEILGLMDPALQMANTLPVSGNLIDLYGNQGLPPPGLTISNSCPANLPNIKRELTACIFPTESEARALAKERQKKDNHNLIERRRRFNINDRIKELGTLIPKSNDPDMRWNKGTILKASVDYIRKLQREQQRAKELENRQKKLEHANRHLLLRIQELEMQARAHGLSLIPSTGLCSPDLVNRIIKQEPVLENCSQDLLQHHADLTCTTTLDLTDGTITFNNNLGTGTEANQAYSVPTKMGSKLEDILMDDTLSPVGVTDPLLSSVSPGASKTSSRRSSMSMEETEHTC
FBW7 activator = human FBW7 E3 ligase activation, primary screen | hit rate 0.13% among 650,000 | Q969H0 | AID 1259310 | AlphaScreen FBW7–phospho-cyclin E peptide binding, activator screen | normalized activity (activation), % at 26.1 µM; in the data active = normalized activity above about 1.9%;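 note: purified mutant Fbw7 with reduced substrate affinity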
TEAD-YAP inh = TEAD-YAP interaction inhibition. HEK-TIYL cells, TEAD-Gal4/YAP UAS-luciferase luminescence. inhibition, % at 9.12 µM. hit rate 1.4% among 640,000; in the data active = inhibition above about 32%;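 note: 0% = median of test compound wells and 100% = reference inhibitor wells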
* hit, by the source's call.

How did COC(=O)c1c(NC(=O)Cn2nc(C)c([N+](=O)[O-])c2C)sc2c1CCCC2 do in these assays?
GPR151 activ: -0.7; MITF inh: 10.5; FBW7 activator: 0.1; TEAD-YAP inh: -1.1

Results for Cc1cc2ncn(CC3CCN(C(=O)c4ccccc4Br)CC3)c2cc1C ?
GPR151 activ: -0.9; MITF inh: 37.3; FBW7 activator: -0.2; TEAD-YAP inh: 40.2*

How did O=CN1CCN(C(=O)c2ccccc2Cl)CC1 do in these assays?
GPR151 activ: 0.7; MITF inh: 9.7; FBW7 activator: 0.1; TEAD-YAP inh: -2.8

Results for Cc1cccc(OCC(=O)Nc2nccs2)c1C ?
GPR151 activ: -4.6; MITF inh: 7.2; FBW7 activator: -0.1; TEAD-YAP inh: 32.0*

What do the screens show for `CC(=O)Nc1ccc(Nc2nc(N3CCN(c4ccccn4)CC3)ncc2C)cc1`?
GPR151 activ: 1.5; MITF inh: 17.2; FBW7 activator: 0.1; TEAD-YAP inh: 48.5*

Results for Cc1onc(-c2ccccc2)c1C(=O)Nc1ncc([N+](=O)[O-])s1 ?
GPR151 activ: 1.4; MITF inh: -2.1; FBW7 activator: 0.0; TEAD-YAP inh: 37.6*

How did CC(C)n1c(-c2ccc(C(=O)N3CCN(C)CC3)cc2)nc2c(NCCCN3CCCC3=O)ncnc21 do in these assays?
GPR151 activ: 0.7; MITF inh: -1.8; FBW7 activator: -0.1; TEAD-YAP inh: -4.8

How did CC(=O)c1ccc(NC(=O)/C(Cl)=C/c2ccccc2)cc1 do in these assays?
GPR151 activ: -0.6; MITF inh: 12.3; FBW7 activator: 0.1; TEAD-YAP inh: -1.4

What do the screens show for `O=C(COC(=O)c1ccc(Br)cc1)c1ccc([N+](=O)[O-])cc1`?
GPR151 activ: -0.1; MITF inh: 6.8; FBW7 activator: 0.2; TEAD-YAP inh: 8.5

Results for COc1cc(OC)c(NC(=O)CSc2nnc3c(n2)[nH]c2ccc(S(=O)(=O)NC(C)C)cc23)cc1Cl ?
GPR151 activ: 0.3; MITF inh: -9.3; FBW7 activator: -0.1; TEAD-YAP inh: 9.5

What do the screens show for `CCCNC(=O)c1cc(Nc2cccc(N(C)C)c2)nc2ccccc12`?
GPR151 activ: -1.6; MITF inh: -6.8; FBW7 activator: -0.1; TEAD-YAP inh: 3.6

Results for C/C(=N\NC(=O)c1cc(-c2ccncc2)nc2ccccc12)c1ccc(-n2ccnc2)cc1 ?
GPR151 activ: 1.2; MITF inh: -11.4; FBW7 activator: -0.1; TEAD-YAP inh: 42.8*

What do the screens show for `CC1Cc2ccccc2N1C(=O)CSc1nnc(Cc2cccs2)n1C` (stereo unspecified)?
GPR151 activ: 0.2; MITF inh: -4.1; FBW7 activator: -0.1; TEAD-YAP inh: 47.0*

Results for COc1cc2nc(CN(C)Cc3cc(C)no3)nc(N)c2cc1OC ?
GPR151 activ: 2.8; MITF inh: 16.7; FBW7 activator: 0.2; TEAD-YAP inh: -31.0

What do the screens show for `Cc1ccc(OC(C)C(=O)NCc2ccccc2)cc1` (stereo unspecified)?
GPR151 activ: -1.5; MITF inh: 9.7; FBW7 activator: 0.1; TEAD-YAP inh: 2.9

What do the screens show for `COCCCNc1c(-c2ccc(Cl)cc2)c(=O)c1=O`?
GPR151 activ: -1.2; MITF inh: -4.9; FBW7 activator: 0.0; TEAD-YAP inh: 48.4*

Results for O=C(Nc1nc2ccc(Br)cc2s1)c1ccc([N+](=O)[O-])s1 ?
GPR151 activ: 0.8; MITF inh: 11.5; FBW7 activator: 0.0; TEAD-YAP inh: -5.7

What do the screens show for `Cc1cc(C(F)(F)F)nc(Sc2ccc([N+](=O)[O-])cn2)n1`?
GPR151 activ: -1.0; MITF inh: 24.4; FBW7 activator: 0.1; TEAD-YAP inh: 60.4*

How did CC(=O)c1ccc(N2C(=O)c3cc4ccccc4cc3C2=O)cc1 do in these assays?
GPR151 activ: 1.3; MITF inh: 8.6; FBW7 activator: -0.1; TEAD-YAP inh: 11.4

What do the screens show for `Cn1c(-c2ccccc2)cn2cc(-c3ccc(F)cc3)nc12`?
GPR151 activ: -5.0; MITF inh: 6.2; FBW7 activator: -0.5; TEAD-YAP inh: 97.0*

Results for O=[N+]([O-])c1cccc(C=NC2CCCCC2)c1 ?
GPR151 activ: 1.2; MITF inh: -12.1; FBW7 activator: 0.1; TEAD-YAP inh: 8.1
